In ChEMBL document CHEMBL1157539, “Thousands of chemical starting points for antimalarial lead identification” (Nature, 2010) one finds Inhibition data, which are given here for 40 compounds.

SMILES strings stand for the structures.

The experiment deals with HepG2. Briefly: GSK_TCMDC: Percent inhibition of human HepG2 cell line. Test compounds present at 10uM. It is filed as functional.
For the compound `CN1CCC(NCc2cccc(-c3ccc(S(=O)(=O)NCCN4CCCC4)c(F)c3)c2)CC1.O=C(O)C(F)(F)F`, the Inhibition (in general, the percentage by which the read-out fell short of the control) amounted to 14%.

Turning to `O=C(Nc1cccc(CN2CCCN(Cc3ccsc3)CC2)c1)c1ccc(-c2ccccc2)cc1.O=C(O)C(F)(F)F`, the Inhibition is listed as 30%.

For `Cc1cccc2nc(C3CCN(CC4CCN(C(=O)/C=C/c5ccc(Cl)c(Cl)c5)CC4)CC3)[nH]c12`, the Inhibition was 46%.

Turning to `COc1ccc(/C=C/C(=O)N2CCc3cc4nccc(N5CCN6CCC[C@H]6C5)c4cc32)cc1`, the Inhibition is 0%.

`CN(C)CCNCc1ccc(-c2ccc3c(Nc4ccc(Cl)cc4F)ccnc3c2)o1` showed an Inhibition of 14%.

With `Cc1nc(C)c(C2CCC(c3ccc(Cl)cc3)CC2)c(O)c1Cl` (stereo not given), the Inhibition was 37%.

`Fc1ccc(C=NNc2nc3ccccc3[nH]2)cc1` registered an Inhibition of 0%.

`Cc1cnc(NCC2CCCCC2)nc1N[C@@H](CO)C(=O)Nc1ccccc1.O=C(O)C(F)(F)F` had an Inhibition of 0%.

Regarding `CCSc1nnc(C2CCCN(CC(=O)Nc3cc(C(F)(F)F)ccc3Cl)C2)n1CC` (stereo not given), the Inhibition turned out to be 0%.

With `COc1ccc(-n2ccnc2SCC(=O)Nc2cc(C)ccc2C)c(OC)c1`, the Inhibition is on record as 2%.

Turning to `CN=C(NC)c1cccc(NC(=O)C=Cc2ccc(C=CC(=O)Nc3cccc(C(=NC)NC)c3)cc2)c1.Cl`, the Inhibition was found to be 21%.

Take `Cl.N#Cc1ccc2c(c1)CN(CCC1CCC(NC(=O)c3cc4cc(OC(F)(F)F)ccc4[nH]3)CC1)CC2` (stereo not given): the Inhibition was determined as 4%.

For `Cl.c1ccc(COc2ccc(Nc3ncnc4cnc(-c5ccc(CN6CCCCC6)o5)cc34)cc2)cc1`, the Inhibition worked out at 0%.

Take `CCOC(=O)c1nc(-c2cccnc2)[nH]c1NC(=S)NCc1ccccc1`: the Inhibition is reported as 10%.

For `COc1ccc(CN(C)CCCc2ccc(NC(=O)c3cccc4c(=O)c5cccc(F)c5[nH]c34)cc2)cc1OC`, the Inhibition came to 100%.

`CS(=O)(=O)N(c1cccc(F)c1)c1cc(C(=O)N[C@@H](Cc2ccccc2)[C@H](O)CNCc2cccc(C(F)(F)F)c2)cc(N2CCCC2=O)c1.O=CO` displayed an Inhibition of 14%.

For the compound `CC(C)C[C@@H](NC(=O)OC(C)(C)C)C(=O)Nc1ccc(Cc2ccc(NC(=O)[C@@H](CC(C)C)NC(=O)OC(C)(C)C)cc2)cc1`, the Inhibition was 8%.

Compound `N#Cc1cccc(-c2cnc(N)c(-c3nc4cc(S(N)(=O)=O)ccc4[nH]3)c2)c1` registered an Inhibition of 16%.

On to `O=C(/C=C/c1ccc(Cl)c(Cl)c1)NCCCCCCN1CCN(C(=O)Nc2ccc(Cl)c(Cl)c2)CC1`, for which the Inhibition turned out to be 23%.

`CCCc1ccc(C(=O)N2C(c3nccs3)C(C(N)=O)CC2(CC(C)C)C(=O)O)cc1` (stereo not given) displayed an Inhibition of 16%.

The compound `COC(=O)Nc1nc2cc3c(cc2s1)OCCO3` registered an Inhibition of 0%.

`Cc1nc(N)nc(N)c1OCc1cccc2ccccc12.Cl` gave an Inhibition of 63%.

Take `CCCNc1nc(Nc2ccccc2C)nc2ccccc12`: the Inhibition worked out at 13%.

Compound `COc1cc2nc(N3CCC(CNC(=O)c4cc5ccccc5s4)CC3)nc(N)c2cc1OC` had an Inhibition of 8%.

Compound `C=CCn1c(Sc2ccc(C#N)c([N+](=O)[O-])c2)nnc1-c1cccc(Cl)c1` showed an Inhibition of 41%.

`COc1ccc(OCC(=O)Nc2nc(-c3ccc(OC)cc3)c(C)s2)cc1`: the Inhibition came out at 0%.

As to `CC(=O)Nc1ccc(CCNC(C)Cc2ccc(C(=O)Nc3ccc(CC(C)NCCc4cccc(Cl)c4)cc3)cc2)cc1.Cl` (stereo not given), the Inhibition was determined as 50%.

For the compound `COc1cc2nc(Nc3ccc4c(cnn4Cc4ccccc4)c3)nc(Nc3ccc4c(cnn4Cc4ccccc4)c3)c2cc1OC`, the Inhibition turned out to be 4%.

`CCC(C)NS(=O)(=O)c1ccc2nc(Nc3ccc(C)c(Cl)c3)n(C3CCCCC3)c2c1` (stereo not given): the Inhibition is on record as 0%.

`CC1(C)NC(N)=NC(=N)N1OCOc1ccc(Cl)cc1.Cl`: the Inhibition came out at 68%.

For the compound `CN(C)CCn1c(=N)n(CC(O)c2ccc(Cl)c(Cl)c2)c2ccccc21.Cl` (stereo not given), the Inhibition was determined as 20%.

As to `COc1cccc(-n2ncc3c(N/N=C/c4ccc(CN(C)CCN(C)C)cc4)ncnc32)c1`, the Inhibition is 29%.

With `CC[C@H](C)CNC(=O)c1ccnc(-c2ccc(CN3CCC(N4CCCC4)CC3)cc2)c1.O=C(O)C(F)(F)F`, the Inhibition amounted to 13%.

Compound `CC(C)(CNCc1cc(Cl)cc(Cl)c1)c1nc(-c2ccnc(N)n2)c(-c2ccc(Cl)c(O)c2)[nH]1.Cl` registered an Inhibition of 54%.

Compound `O=C(/C=C/c1ccc(Cl)c(Cl)c1)N1CCC(CN2CCC(Cc3c[nH]c4ccccc34)CC2)CC1` returned an Inhibition of 24%.

In the case of `Cc1cccc2nc(-c3ccc(-c4cccc(NC(=O)C(C)CN(C)C)c4)cc3)[nH]c12` (stereo not given), the Inhibition was found to be 20%.

For the compound `COc1ccc2ncc(F)c([C@H](O)CN3CCC(NCc4ccc5c(c4)OCCO5)CC3)c2c1.Cl`, the Inhibition worked out at 1%.

Take `COc1ccc(NC2=C(c3ccccc3)C(=O)c3ccccc32)cn1`: the Inhibition is recorded as 0%.

For the compound `Cc1cc(N[C@@H](CC(C)C)C(=O)NCc2cccs2)nc(NCCc2ccc(F)cc2)n1.O=C(O)C(F)(F)F`, the Inhibition is on record as 20%.

`Cc1cc(N[C@@H](Cc2ccccc2)C(=O)NC2CCCC2)nc(NCc2ccccc2C)n1.O=C(O)C(F)(F)F` registered an Inhibition of 2%.
